Out of some 220,000 compounds screened, about 2,000 (0.91%) were called active. Another 2% or so got no clear call; they are omitted. Not all results are given here. Entries with a potency or affinity are not part of this list. Unmarked numbers belong to inactive results. Rule as the data show it: inconclusive = inhibition above about 80% without an active follow-up result; inactive = below that; test concentration not stated here.
Assay: M. tuberculosis H37Rv growth inhibitors, H37Rv strain (AID 1626);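 also: bacteria incubated seven days before Alamar blue readout; 0% = bacteria only wells and 100% = bacteria with antibiotic wells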
Conditions: hits give high values, concentration not given here

| SMILES | inhibition |
| --- | --- |
| Oc1ccc(/C=C/c2nc(-c3ccccc3O)n(-c3ccccc3)n2)cc1 | 21.6% |
| COc1ccc(/C=C/c2nc(-c3ccccc3O)n(-c3ccccc3)n2)cc1 | -4.12% |
| O=C(Nc1ccc(Nc2ccncc2)cc1)c1ccc(Nc2ccnc3ccc([N+](=O)[O-])cc23)cc1 | -3.41% |
| O=C(Nc1ccc(Nc2ccncc2)cc1)c1ccc([N+](=O)[O-])cc1 | -0.61% |
| CN1CCN(c2nc(-c3ccccc3)nc(-c3ccccc3)c2C#N)CC1 | 20.2% |
| N#Cc1c(-c2ccccc2)nc(-c2ccccc2)nc1N1CCOCC1 | -9.91% |
| COc1ccc(-c2nc(-c3cccc(C)c3)nc(N3CCN(C)CC3)c2C#N)cc1 | 6.59% |
| COc1ccc(-c2nc(-c3ccccn3)nc(N3CCN(C)CC3)c2C#N)cc1 | 1.76% |
| COc1ccc(-c2nc(-c3ccccc3)nc(N3CCN(C)CC3)c2C#N)cc1 | 9.82% |
| COc1cccc(-c2nc(N3CCN(C)CC3)c3ccccc3n2)c1O | 10.5% |
| O=C(COC(=O)c1ccco1)Nc1ccccc1 | -8.55% |
| CC(=O)c1sc(=S)n(-c2ccccc2)c1C | 7.39% |
| O=C(Cn1cnc2c(cnn2-c2ccc(F)cc2)c1=O)N1CCN(c2ccccc2F)CC1 | 3.88% |
| O=S(=O)(c1ccc(-c2csc(-c3cccnc3)n2)cc1)N1CCOCC1 | 3.97% |
| NC(=O)NC(=O)COC(=O)c1ccccc1OCc1ccc(F)cc1 | 4.1% |
| CN(C)S(=O)(=O)c1cc(NC(=O)CN2CCCc3ccccc32)ccc1Cl | -10.6% |
| O=C(CN1CCN(S(=O)(=O)c2ccc(Cl)cc2)CC1)Nc1ccc(F)cc1F | 6.43% |
| O=C(Cc1nnc(NC(=O)Nc2ccc(Cl)cc2)s1)NCc1ccccc1 | -0.51% |
| O=C(CSc1ncn[nH]1)Nc1ccc(OCc2ccccc2)cc1 | 47.3% |
| CCOc1ccc(NC(=O)Cc2ccccc2)cc1 | 5.27% |
| Cc1nc(SCC(=O)Nc2ccccn2)n[nH]1 | -3.41% |
| Cc1cccc(NC(=O)CCN2C(=O)C3C4C=CC(C4)C3C2=O)c1 (stereo unspecified) | 3.17% |

| SMILES | inhibition |
| --- | --- |
| CCOCC(=O)Nc1ccc(C)c(Cl)c1 | 76.9% |
| CCOC(=O)C(=O)Nc1ccc(OCc2ccccc2)cc1 | 12.6% |
| O=C(CCN1C(=O)C2C3C=CC(C3)C2C1=O)Nc1ccc2c(c1)OCO2 (stereo unspecified) | -1.34% |
| CC(=O)OCC(=O)Nc1ccc(Br)c(C)c1 | 21.6% |
| O=C(CSc1ncccn1)Nc1ccc2c(c1)CCC2 | 76% |
| CCOC(=O)c1sc(=S)n(C)c1NC(=O)c1ccc(C(C)(C)C)cc1 | 79.7% |
| Oc1ccc(-c2nc3ccccc3s2)cc1 | 59.6% |
| CCCOc1ccc(C(CC(=O)O)NC(=O)c2ccc3c(c2)OCO3)cc1 (stereo unspecified) | 3.69% |
| COc1ccc(-c2ocnc2C(=O)N2CCN(C(c3ccccc3)c3ccccc3)CC2)cc1 | -4.16% |
| O=C(NNC(=O)C1CCCO1)c1ccccc1Cl (stereo unspecified) | -7.82% |
| CCN(CC)S(=O)(=O)c1ccc(-c2nnc(SCC(=O)N3c4ccccc4CC3C)n2CC)cc1 (stereo unspecified) | 5% |
| CCC(CC)c1nnc(NC(=O)CCCN2C(=O)c3ccccc3C2=O)s1 | -6.94% |
| O=C(CN1CCN(c2ccccc2)CC1)Nc1ccc(OCc2ccccc2)cc1 | -8.11% |
| O=C(CN1CCCC1)Nc1ccc(OCc2ccccc2)cc1 | -0.61% |
| COc1ccc(CNC(=O)C2Cc3ccccc3CN2C(=O)c2ccco2)cc1 (stereo unspecified) | -0.615% |
| COCCNC(=O)c1ccc(CS(=O)(=O)c2ccc(C)cc2)o1 | -5.24% |
| COC(=O)c1ccc2nc(NC(=O)CN3C(=O)CCC3=O)sc2c1 | -25.1% |
| Cc1ccc(SCCNC(=O)c2ccc(C)c([N+](=O)[O-])c2)cc1 | -5.78% |
| Cc1ccc(C(=O)NCCSC(C)(C)C)cc1 | 2.64% |
| Cc1ccc2c(c1)-c1[nH]c(=S)ncc1CS2 | 3.39% |
| COc1ccc(-c2cc(C(F)(F)F)nc(SCC(=O)NCc3cccs3)n2)cc1OC | 0.43% |
| Cc1cc(OCC(=O)N(Cc2ccco2)C2CCS(=O)(=O)C2)ccc1Cl (stereo unspecified) | -8.25% |

| SMILES | inhibition |
| --- | --- |
| O=C(COC(=O)/C=C/c1ccc(F)cc1)NCc1ccco1 | -4.03% |
| O=C(CCCn1cc([N+](=O)[O-])cn1)NC1CCCCCC1 | 5.99% |
| CS(=O)(=O)c1cccc(C(=O)NCc2ccc(F)cc2)c1 | 9.82% |
| Cc1ccc(-c2cc(C(F)F)n3ncc(C(=O)Nc4c(C)nn(Cc5c(Cl)cccc5Cl)c4C)c3n2)cc1 | 57.7% |
| Cc1nn(Cc2c(Cl)cccc2Cl)c(C)c1NC(=O)c1cnn2c(C(F)F)cc(-c3ccccc3)nc12 | 49.7% |
| COc1ccccc1NC(=O)CSC1=NCCN1 | -6.91% |
| C=CCN1CN(S(=O)(=O)c2cccs2)c2nc3ccccc3nc21 | -3.39% |
| Cc1ccc(C)c(OCCCCCn2ccnc2)c1 | -10.5% |
| Cc1cccc(C(C)(C)C)c1OCCn1ccnc1 | -11% |
| Cc1ccccc1OCCCCCn1ccnc1 | 5.71% |
| Clc1ccccc1OCCCCn1ccnc1 | 2.53% |
| COc1ccccc1NC(=O)N1CCN(CCc2ccccc2)CC1 | -2.85% |
| CC(=O)OCC1OC(OC(C)=O)C(NC(=O)c2cccnc2)C(OC(C)=O)C1OC(C)=O (stereo unspecified) | -0.72% |
| CCCCN(C(=O)c1cc2ccccc2o1)c1c(N)n(CC(C)C)c(=O)[nH]c1=O | 9.87% |
| O=c1c2c(nc3c(-c4ccccc4)c[nH]n13)CCC2 | 2.63% |
| O=c1c2c(nc3c(-c4ccccc4)c[nH]n13)CCCC2 | 14.2% |
| COc1ccc(-c2c(C)[nH]n3c(=O)c(Cc4ccccc4)c(C)nc23)cc1OC | 38.6% |
| COc1ccc(-c2c(C)[nH]n3c(=O)c(Cc4ccccc4)c(C)nc23)cc1 | 70.9% |
| Cc1[nH]n2c(=O)c3c(nc2c1-c1cccc2ccccc12)CCC3 | -8.68% |
| COc1cccc(N=Nc2c(N)[nH]n3c(=O)c4c(nc23)CCCC4)c1 | 19.3% |
| Cc1ccc(-c2[nH]n3c(=O)c4c(nc3c2C)CCCC4)cc1 | 5.52% |
| Nc1[nH]n2c(=O)c3c(nc2c1N=Nc1ccccc1)CCCC3 | 79.3% |
